The campaign covered roughly 2,100 compounds. About 1,100 (52%) were called active. Not shown: some 29% with an inconclusive outcome. The set was probably picked from earlier hits. The list shows a part of the results. Values without a mark were called inactive. Calls follow the shape of the dose curve; as a rule, active = well fitted inhibition curve with a large enough effect; inconclusive = small, poorly fitted or top-dose-only effect; inactive = no such curve, though single readings can be large or run the other way.
Each molecule was assayed against DNA dC->dU-editing enzyme APOBEC-3F (Homo sapiens) (UniProt Q8IUX4) (assay: qHTS for inhibitors of Vif-A3F interactions: Cherry picks counterscreen). Details: HeLa A3F-eYFP/Vif cells, eYFP fluorescence, 24 h; series mostly up to 46.1 µM; activity, negative = inhibitor: at the top concentration.
DNA dC->dU-editing enzyme APOBEC-3F (Homo sapiens), sequence (Q8IUX4 whole entry, looked up): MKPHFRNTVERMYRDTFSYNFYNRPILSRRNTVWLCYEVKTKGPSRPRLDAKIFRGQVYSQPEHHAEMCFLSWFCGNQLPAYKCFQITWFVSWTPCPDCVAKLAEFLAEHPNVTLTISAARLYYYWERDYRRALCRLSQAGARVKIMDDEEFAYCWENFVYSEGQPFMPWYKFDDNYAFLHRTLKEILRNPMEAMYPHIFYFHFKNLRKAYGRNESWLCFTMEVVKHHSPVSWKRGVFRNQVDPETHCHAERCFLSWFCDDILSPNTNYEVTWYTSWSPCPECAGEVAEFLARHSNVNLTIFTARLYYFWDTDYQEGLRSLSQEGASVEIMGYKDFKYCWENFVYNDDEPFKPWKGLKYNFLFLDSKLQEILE
Summary of the method: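 Rescue of Vif-driven A3F-eYFP degradation read as cellular eYFP fluorescence after 24 h compound exposure (several concentrations) in stable HeLa cells; MG132 (2 mM stock) as positive control.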
% is scaled to controls: 0 for no effect and ±100 for the full control effect; potency is read from the fitted curve at half-maximal effect.
Also: nearly all actives have a fitted effect of over 65% in size.

Compound | activity, negative = inhibitor | Potency
CCN(CC)C(=O)c1sc2nc(-c3cccs3)cc(-c3ccc(Cl)cc3)c2c1N | – | 14 µM (active)
Cc1cc(C)c[n+](-c2nc3ccccc3nc2[N-]S(=O)(=O)c2ccc(Br)s2)c1 | – | 9.2 µM (active)
COc1cc(C(=O)Nc2ccc3ccccc3c2)cc(OC)c1OC | – | 3.14 µM (active)
N#Cc1cc2ccccc2nc1SCC(=O)Nc1ccccc1N1CCOCC1 | -24.1% | –
COc1ccc(S(=O)(=O)NN(C)c2nc(C(F)(F)F)nc3ccccc23)cc1 | – | 11.2 µM (active)
N#CC(C(=O)NCc1ccccc1)c1nc2ccccc2nc1N1CCCC1 (stereo not drawn) | – | 3.66 µM (active)
Cc1cc(C)nc(Nc2nc(C(N)Cc3ccccc3)cs2)n1 (stereo not drawn) | – | 14 µM (active)
COc1ccc(NC(=O)c2sc3nc(-c4cccnc4)ccc3c2N)cc1OC | – | 5.8 µM (active)
Nc1c(C(=O)c2ccccc2)sc2nsc(SCCN3CCOCC3)c12 | – | 7.31 µM (active)
N#C/C(=C\c1ccc(-c2ccc(F)cc2F)o1)c1nc2ccccc2[nH]1 | – | 20.6 µM (active)
COc1ccc(-c2cc(-c3nnc(COC(=O)c4ccncc4)o3)c3ccccc3n2)cc1OC | 4.55% | –
CCOc1ccc(C(C)=O)cc1COc1cccnc1[N+](=O)[O-] | – | 9.94 µM (active)
CN(C)c1ccc(/C=C/c2ccnc3ccc(Br)cc23)cc1 | – | 4.61 µM (active)
Cc1ccc(C(=O)NC2c3ccccc3-c3ccccc32)cc1 | – | 3.96 µM (active)
Cc1ccc(/C=C2/NC(=O)N(Cc3ccccc3F)C2=O)s1 | – | 4.11 µM (active)
Cc1ccc2c(c1C)NC(=O)CC(c1ccccc1O)=N2 | 6.28% | –
COc1ccccc1NS(=O)(=O)c1cc([N+](=O)[O-])ccc1N/N=C/c1sc(N2CCOCC2)nc1-c1ccccc1 | – | 1.46 µM (active)
COc1ccccc1N=C1NC(=O)/C(=C/c2ccc(N(C)C)cc2)S1 | – | 6.51 µM (active)
CCN(CC)c1ccc2cc(-c3nnc(-c4cccc(Cl)c4)o3)c(=O)oc2c1 | – | 0.206 µM (active)
COc1ccc(NS(=O)(=O)c2cc([N+](=O)[O-])ccc2N/N=C/c2c(C)[nH]c3ccccc23)cc1 | – | 10.3 µM (active)
COc1ccc(NC(=O)C2Cc3c(-c4cccc(C(C)=O)c4)ccnc3O2)cn1 (stereo not drawn) | – | 3.14 µM (active)
CS(=O)(=O)N(CC(=O)N1CCN(Cc2ccccc2)CC1)c1ccccc1F | -1.61% | –
Cc1ccnc(N/C=C(\C#N)c2nc(-c3cccc(Br)c3)cs2)c1 | – | 15.8 µM (active)
Cc1ccc(N=C2NC(=O)/C(=C/c3cccn3C)S2)cc1 | – | 15.8 µM (active)

Compound | activity, negative = inhibitor | Potency
O=[N+]([O-])c1ccc(N/N=C/c2c[nH]c3ccccc23)c(S(=O)(=O)Nc2ccc(Cl)cc2)c1 | – | 18.4 µM (active)
COc1ccc(/C=C2\Oc3cc(OC(=O)N4CCOCC4)ccc3C2=O)c(OC)c1 | -8.95% | –
Clc1ccc(/C=N/NC2=Nc3cccc4cccc2c34)cc1 | – | 18.4 µM (active)
CC[n+]1cc(C)ccc1/C=C/c1ccc(N(C)C)cc1 | – | 17.7 µM (active)
CCC1CCCCN1CCCNC(=O)c1ccc2c(c1)N(Cc1ccccc1F)C(=O)c1ccccc1S2(=O)=O (stereo not drawn) | – | 4.11 µM (active)
CSc1cccc(NC(=O)c2cc3c(COC(C)=O)cnc(C)c3oc2=O)c1 | 3.84% | –
N#C/C(=C\c1ccc(N2CCOCC2)o1)C(=O)NCCc1ccccc1 | 39.2% | –
S=C(Nc1cccc2ccccc12)NN1CCCCCC1 | -1.64% | –
NC(=S)N/N=C/c1ccccc1OC(=O)/C=C/c1ccccc1 | 6.59% | –
ClCc1nc2ccccc2n1Cc1ccccc1 | – | 18.4 µM (active)
COc1ccc(-n2c(O)c(/C=N/NS(=O)(=O)c3cc(C)ccc3C)c3ccccc3c2=O)cc1OC | – | 13 µM (active)
O=C(N/N=C/c1c(O)n(-c2ccc(Cl)cn2)c(=O)c2ccccc12)c1ccncc1 | -29.3% | –
CC(=O)c1cccc(-c2ccnc3c2CC(C(=O)NCC2CC2)O3)c1 (stereo not drawn) | – | 14 µM (active)
O=[N+]([O-])c1ccccc1S(=O)(=O)Nc1ccc(-c2ccc(N3CCOCC3)nn2)cc1 | -18.2% | –
COc1ccccc1NS(=O)(=O)c1cc([N+](=O)[O-])ccc1N/N=C/c1c[nH]c2ccccc12 | – | 13 µM (active)
Cc1ccsc1/C=N\NC(=O)c1n[nH]c2c1CCC2 | – | 3.96 µM (active)
Oc1ccc(C=NNC(=S)Nc2ccc(F)cc2)c(O)c1 | -1.61% | –
CCN(CC)c1ccc(/C=C/C2=C3C=CC=CC3NC=C2)cc1 (stereo not drawn) | – | 23.1 µM (active)
CCOC(=O)C(=Cc1ccc(-n2cncn2)cc1)C(=O)OCC | – | 7.9 µM (active)
COc1ccc(NC(=O)C2(C)Cc3c(-c4cccc(C(N)=O)c4)ccnc3O2)cc1 (stereo not drawn) | – | 6.27 µM (active)
Cc1ccc2c(/C=C/c3c[nH]c4ccccc34)ccnc2c1C | – | 8.2 µM (active)
CCCN1CCc2c(sc(NC(=O)c3ccc(S(=O)(=O)N(C)c4ccccc4)cc3)c2C(=O)NC)C1 | – | 18.4 µM (active)
O=C(NC(=S)N1CCN(C2CCCCC2)CC1)c1ccccc1 | -3.42% | –
CCOc1ncccc1C(=O)NCc1ccc(OC)cc1 | – | 8.86 µM (active)

Source: PubChem BioAssay AID651815 (National Center for Advancing Translational Sciences (NCATS), 2012)
